High-throughput results from PubChem BioAssay.
Most compounds without a hit are left out; they make up all but 11% or so of the library.
Tau fluor cs: counter-screen for tau fibril formation inhibitors. tau K18 P301L Alexa594 fluorescence, heparin fibrillization. Potency, µM (series often up to 57.7 µM), inactives show at the highest dose activity change, negative = decrease. actives 0.93% (n = 280,000). AID 1463; also: potency is read from the fitted curve at half-maximal effect; nearly all actives have a fitted effect of over 55% in size
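Human tau K18 P301L (15 uM unlabeled, 0.24 uM Alexa 594-labeled) in 100 mM sodium acetate pH 7 with 20 uM heparin, 6 hr at 37 C. ThT 30 uM added, 1 hr ambient; Alexa 594 FP and total fluorescence read at 555/632 nm.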
Tau ThT inhib: blocks human tau fibril formation measured by thioflavin T; P10636; recombinant tau K18 P301L (four-repeat tau fragment), heparin-induced fibrillization, ThT fluorescence; Potency, µM (titrated, usually from 57.4 µM), without a hit: at the top dose activity, negative = inhibition, most hits filed as inhibitors; actives 2.1% (n = 270,000); also: potency is read from the fitted curve at half-maximal effect; nearly all actives have a fitted effect of over 55% in size
Target sequence (P10636 561-689 P618L limits assumed): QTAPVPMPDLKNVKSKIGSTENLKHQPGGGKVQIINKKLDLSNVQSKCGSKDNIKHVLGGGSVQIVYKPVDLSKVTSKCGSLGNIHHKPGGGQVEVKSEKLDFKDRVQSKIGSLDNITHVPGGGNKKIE
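Tau K18 P301L fragment (15 uM unlabeled plus 0.24 uM Alexa 594-labeled) in 100 mM sodium acetate pH 7 with compound, fibrillization induced by 20 uM heparin for 6 hr at 37 C. Thioflavin T (30 uM) added, fluorescence read after 1 hr (ex 450, em 510 nm).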
FBPA coupling cs: coupling enzyme interference in Giardia aldolase counter-screen; coupling enzyme system counterscreen, AmpLite Red fluorescence; activity change, negative = inhibition, % at 58.2 µM, hits read low; actives 0.67% (n = 290,000); in the data active = activity change below about -30%
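Activity here indicates interference with the coupling reaction, not aldolase inhibition. Compounds at 57.5 uM final met coupling enzymes for 10 min at RT; substrate and AmpLite Red detection followed, with a 525/598 nm fluorescence read after 20 min.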
G9a inh: blocks human histone lysine methyltransferase G9a. Q96KQ7. G9a H3K9 monomethylation, AlphaScreen, 2 h. Potency, µM (titrated, usually from 102 µM), without a hit: top-dose activity, negative = inhibition, hits mostly inhibitors. actives 8.8% (n = 350,000). AID 504332; also: potency is read from the fitted curve at half-maximal effect; nearly all actives have a fitted effect of over 75% in size
Target sequence (Q96KQ7 913-1193 limits assumed): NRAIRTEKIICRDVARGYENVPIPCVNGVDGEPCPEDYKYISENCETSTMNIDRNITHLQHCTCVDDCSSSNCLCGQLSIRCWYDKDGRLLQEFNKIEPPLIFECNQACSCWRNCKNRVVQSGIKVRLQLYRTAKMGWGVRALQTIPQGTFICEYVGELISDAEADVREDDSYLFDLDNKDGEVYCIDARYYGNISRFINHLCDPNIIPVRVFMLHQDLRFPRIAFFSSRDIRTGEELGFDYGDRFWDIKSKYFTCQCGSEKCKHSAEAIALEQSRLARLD
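AlphaScreen read-out: biotin-H3K9 peptide (500 nM) methylation by 20 nM enzyme with 20 uM SAM, 2 h at room temperature after 15 min compound preincubation; anti-monomethyl H3K9 antibody plus donor/acceptor beads, 10 min dark.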
Tau fibril FP: blocks human tau fibril formation measured by polarization; P10636; K18 P301L tau heparin fibrillization, Alexa594 FP, 6 h; Potency, µM (top dose mostly 57.7 µM), without a hit: at the top dose activity, negative = inhibition, most hits filed as inhibitors; actives 0.39% (n = 280,000); also: potency is read from the fitted curve at half-maximal effect; nearly all actives have a fitted effect of over 55% in size
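Read-out: fluorescence polarization of Alexa 594-labeled tau (0.24 uM), 555 nm excitation, 632 nm emission. Mixtures held 15 uM unlabeled K18 P301L, compound and 20 uM heparin, pH 7 acetate buffer, incubated 6 hr at 37 C.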
Sfp inh: Sfp phosphopantetheinyl transferase inhibition. Q9F4F7. Biochemical Sfp PPTase activity, qHTS. Potency, µM, for the others: largest response in the series, negative = inhibition, usual class: inhibitors. actives 3.5% (n = 310,000);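 also: the enzyme is Sfp with the accession as filed and its product quenches rhodamine fluorescence; potency is read from the fitted curve at half-maximal effect; 0% = enzyme reaction without inhibitor and -100% = no enzyme wells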
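Step 1, compound plus 15 nM Sfp-PPTase, 15 min, room temperature. Step 2, add rhodamine-CoA (5 uM) and BHQ-2-YbbR (12.5 uM). Step 3, read 525/598 nm fluorescence at 0 and 30 min.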
An asterisk follows results filed as active; ? = inconclusive; . = no result given; [ ] = another dose, or the depositor's remark. Unless noted, calls follow the shape of the dose curve; as a rule, active = well fitted curve in the direction sought with a large enough effect; inconclusive = small, poorly fitted or top-dose-only effect, or another doubt; inactive = no such curve, though single readings can be large; an effect the other way counts as inactive or inconclusive. Unless noted, % is scaled to controls: 0 for no effect and ±100 for the full control effect.

SMILES	Tau fluor cs	Tau ThT inhib	FBPA coupling cs	G9a inh	Tau fibril FP	Sfp inh
N#CCC(=O)N/N=C/c1cn(Cc2ccc(Cl)c(Cl)c2)c2ccccc12	?	?	2	-6%	-6%	-29%
COc1cc2c(C#N)c(N3CCc4ccccc4C3)nc(N)c2c(N)n1	14µM*[quencher]	?	-49*	-3%[12.7 µM]	1%	35µM*
CCc1nnc(N2C(=N)SCC2=O)s1	-12%	-15%	-6	28µM*	4%	50µM*
N#CC(C#N)=Cc1cccn1-c1ccc(C(=O)O)cc1	6%	2%	20	11µM*	2%	23%
COc1cc(/C=C(\C#N)c2nc3ccccc3s2)cc([N+](=O)[O-])c1O	16µM*[quencher]	1.4µM*	-2	16µM*	-3%	-29%
CN(C)S(=O)(=O)c1cccc(-c2nnc(SCC(=O)NCCCCCC(=O)O)n2-c2ccc(F)cc2)c1	-7%	-7%	1	16µM*	0%	12%
CC1CCCCC1NC(=O)CCCCn1c(=O)[nH]c2ccsc2c1=O (stereo unspecified)	.	.	2	2%	.	17%
CC(/C=C/c1ccccc1)=N\Nc1nc2c(c(=O)[nH]c(=O)n2C)n1CCO	-22%	.	-1	?	-7%	40µM*
COc1cccc(N2CCN(C(=O)CN3CCSc4ccccc43)CC2)c1	-22%	?	.	?	2%	.
Cc1cccc(C(=O)Oc2ccccc2/C=N/Nc2ccc([N+](=O)[O-])cc2)c1	4µM*[quencher]	?	0	-9%	7%	13%
O=C(NCCCn1ccnc1)C(Cc1ccccc1)N1C(=O)c2ccccc2C1=O (stereo unspecified)	4%	12%	0	-45%[12.7 µM]	2%	56µM*
O=C(CSc1ccc(Cl)cc1)Nc1nnc(-c2cccc([N+](=O)[O-])c2)s1	?	?	1	40µM*	?	-21%
CCc1ccc(O)c(N=Cc2cccc(C)c2O)c1	?	?	-1	2.5µM*	-8%	-20%
CC[n+]1c(/C=C2/C=C(C)CC(C)(C)C2)sc2ccc(OC)cc21	-15%	?	-26	-37%[12.7 µM]	?	14µM*
COC(=O)C1OC(=O)C2O[C@@]23[C@]2(C)C(OC(C)=O)CC4C(C)(C)C(=O)CC[C@]4(C)C2CC[C@@]13C (stereo partly specified)	-3%	3%	5	-41%[2.33 µM]	-7%	10%
O=[N+]([O-])c1ccc(N2CCN(c3ccccc3)CC2)cc1	.	.	0	-8%	.	10%
COc1cccc(/C=N/Nc2nc(C)cc(=O)[nH]2)c1OC	.	.	0	14%	.	56µM*
Cc1ccc(S(=O)(=O)N2CCCCC2C(=O)NCc2ccco2)cc1 (stereo unspecified)	2%	-13%	3	28µM*	5%	56µM*
CCN(CC)c1ccc(/C=c2\sc3nnc(-c4ccccc4Cl)n3c2=O)cc1	-14%	7.1µM*	0	?	-4%	-1%
Cn1c2ccccc2c2cc([N+](=O)[O-])ccc21	-25%	?	0	.	?	-4%
Brc1cc2c(cc1-c1nc3ccccc3s1)OCO2	.	.	0	40µM*	.	-24%
CCc1ccc(S(=O)(=O)NC(=S)Nc2ccccc2)cc1	-19%	-18%	0	18µM*	?	16µM*
O=C(Cc1cccc2ccccc12)Nc1nnc(-c2cccc([N+](=O)[O-])c2)s1	?	-12%	0	?	4%	?
CCN(C(=O)C1CCN(S(=O)(=O)c2cc(Br)cc3c2N(C(C)=O)CC3)CC1)c1cccc(C)c1	-12%	-19%	.	-12%[59 µM]	0%	.
CN1CCN(C(=O)CCN2C(=O)/C(=C/c3ccc(F)cc3)SC2=S)CC1	.	.	0	71µM*	.	-10%
SMILES	Tau fluor cs	Tau ThT inhib	FBPA coupling cs	G9a inh	Tau fibril FP	Sfp inh
S=C(Nc1ccccc1)Nn1cnnc1	5%	?	1	1.4µM*	0%	13µM*
CCOC(=O)N1CCN(S(=O)(=O)c2ccc(C(=O)NNc3nc4c(C)cccc4s3)cc2)CC1	?	20µM*	1	35µM*	?	?
O=[N+]([O-])c1ccccc1NC(=S)N/N=C/c1ccc(O)c(O)c1	?	5.6µM*	-3	.	2%	-6%
COc1cc2c(cc1OC)CN(Cc1cc(OC)c(O)c(OC)c1)CC2	-12%	?	-5	32µM*	0%	3%
CCOC(=O)C1(Cc2cccc(F)c2)CCN(CC(O)CO)CC1 (stereo unspecified)	15%	11%	0	-3%	2%	11%
CN1CCSc2ccc(C(=O)NCc3ccccc3)cc21	-24%	-7%	-3	40µM*	10%	-10%
C=C1C(=O)O[C@@H]2[C@H]3O[C@]3(C)CC/C=C(\C)CC[C@@H]12	4%	-10%	.	7.9µM*	-9%	-25%
COc1cccc2oc3cc(C#Cc4ccccn4)ccc3c(=O)c12	.	.	0	.	.	40µM*
CC(=O)N1CCN(C)CC1	-14%	-10%	3	13%[59 µM]	-3%	14%
CC(OC(=O)C1CCN(S(=O)(=O)c2ccc(Cl)cc2)CC1)C(=O)NC1CCCCC1C (stereo unspecified)	.	.	.	?	.	2%
CCCCC/C=C\C/C=C\C/C=C\C/C=C\CCCC(=O)O[C@H](COCCCCCCCCCCCCCCCC)COP(=O)([O-])OCC[N+](C)(C)C	0%	-8%	1	31%[59 µM]	1%	21%
CCN1CCN(c2ccccc2NC(=O)c2ccc(-n3cccn3)cc2)CC1	.	.	.	1%[0.501 µM]	.	.
COc1ccc(-c2nc(C(=O)Nc3cccc(C(C)=O)c3)nn2-c2ccccc2Cl)cc1	-19%	-5%	.	-44%[59 µM]	-5%	.
O=C1C[C@H](c2ccc3ccccc3c2)N1S(=O)(=O)c1ccccc1[N+](=O)[O-]	.	.	7	.	.	-9%
COc1ccc(NC(=O)CC(C(=O)O)C(C)c2ccccc2)cc1 (stereo unspecified)	.	.	2	16%[59 µM]	.	15%
CCN(CC)CCCN1C(=O)C(=O)/C(=C(/O)c2ccc(OC)c(Cl)c2)C1c1ccco1 (stereo unspecified)	1%	-7%	0	45µM*	-1%	?
Cc1ccc(NC(=O)C(=O)NCCc2sc(-c3ccc(Cl)cc3)nc2C)cc1C	-8%	?	.	20%[59 µM]	-12%	.
Clc1ccc(-c2csc(N3CCCCCC3)n2)cc1	.	.	1	23%	.	-20%
COC(=O)CSc1nnc2n(-c3ccccc3)c(=O)c3c4c(sc3n12)COC(C(C)C)C4 (stereo unspecified)	-3%	-3%	.	-43%[59 µM]	4%	.
Cc1oc(C(=O)O)cc1COc1ccc2c3c(c(=O)oc2c1C)CCC3	-4%	?	12	50µM*	2%	3%
O=[N+]([O-])c1ccc2c(c1)[nH]c(=S)n2-c1ccccc1	-16%	-18%	-5	3.2µM*	2%	-99%
COc1ccc(/C=C2/SC(c3ccc(C)cc3)=NC2=O)cc1OC	?	14µM*	3	2.8µM*	?	32µM*
